The record followed here is PubChem BioAssay.

The structures appear in SMILES notation.

This assay is described as follows: basal HepG2 mitochondrial membrane potential changes, profiling panel, cell-based, JC-1 fluorescence, 24 h, 100 nL compound (AID 1167). Also: test concentration not given here. The conditions noted are these: higher = more signal.
The compound `C=C(/C(=C/C[C@H](OC(C)=O)c1ccc(CO)o1)c1cc(C(=O)OC)ccc1OC)C(C)C` displayed a z-score of 0.256.

The compound `COC(=O)[C@@]1(Cc2ccccc2)N=C(c2ccc(OCCCO)cc2)O[C@H]1c1ccccc1` gave a z-score of -2.02.

For the compound `CC(C)C[C@@H]1NC(=O)[C@@H]2C[C@H](C(=O)NCc3ccc(F)cc3)[C@H](c3cccc(OCCO)c3)N2C1=O`, the z-score turned out to be 1.9.

As for `O=C1c2ccccc2[C@](Cc2ccccc2I)(C(=O)NCCN2CCOCC2)[C@H](c2ccc(CO)cc2)N1C1CCCCC1`, the z-score came to 1.36.

On to `O=C1c2ccccc2[C@](Cc2ccccc2I)(C(=O)NCCN2CCOCC2)[C@H](c2ccc(CO)cc2)N1Cc1ccccc1Cl`, for which the z-score was found to be 1.77.

With `CC(C)C(=C=CC[C@@H](O)c1ccc(OCCO)cc1)C[C@@H](O)COCc1ccccc1`, the z-score amounted to 1.52.

Turning to `COC(=O)[C@]1(CCC(=O)OC(C)(C)C)N=C(c2ccc(OCCCO)cc2)O[C@@H]1c1ccccc1CN=[N+]=[N-]`, the z-score is -1.93.

In the case of `NC(=O)NCC#Cc1ccc2c(c1)[C@]1(C(=O)N2)[C@H](c2ccccc2OCCO)N2[C@H](c3ccccc3)[C@H](c3ccccc3)OC(=O)[C@H]2[C@@H]1C(=O)Nc1nc2ccccc2s1`, the z-score is -2.78.

Take `C=CCC(OC(C)=O)[C@@H]1[C@@H](N(Cc2ccc(-c3ccccc3)cc2)C(=O)Cc2ccc(OC)cc2)c2cc(OCCCO)ccc2N1C(=O)Cc1ccc2ccccc2c1` (stereo not given in full): the z-score is 1.25.

For the compound `C=C(CCCC)C(=O)CC[C@@H](OC(=O)c1ccccc1-c1ccccc1C(=O)O)c1ccc(OCCO)cc1`, the z-score was -1.4.

As for `CCCC[C@@H]1C[C@H]1[C@@H](NC(=O)c1ccco1)c1ccccc1C(F)(F)F`, the z-score was -1.7.

In turn, `CCOC(=O)C[C@H]1[C@H](OC(=O)c2cc3ccccc3oc2=O)[C@@H](NC(=O)c2ccccc2)c2cc(OCCCO)ccc2N1C(=O)c1ccc2ccccc2n1` had a z-score of -0.314.

In turn, `CCN(CC)c1ccc(N2CC=CC34O[C@@H]5C=CCCOC(=O)C5[C@H]3C(=O)N(CCCCCCO)[C@@H]4C2=O)cc1` (stereo not given in full) displayed a z-score of 0.432.

On to `COC(=O)[C@@]1(Cc2ccccc2)[C@H]2c3cc(C(=O)N(C)C)n(Cc4ccsc4Br)c3C[C@H]2CN1C(=O)c1ccccc1`, for which the z-score was determined as 1.17.

On to `COCCOC(=O)N1C(=O)[C@@]2(c3ccccc31)[C@H](c1ccccc1OCCO)N1[C@H](c3ccccc3)[C@H](c3ccccc3)OC(=O)[C@H]1[C@@H]2C(=O)N1CCN(c2ncccn2)CC1`, for which the z-score came out at 0.323.

The compound `O[C@@H](Cc1ccccc1)[C@H]1C2C=CCCC=C2CN1Cc1cccc(Cl)c1` (stereo not given in full) showed a z-score of -0.241.

With `COc1cc2c(cc1OC)CN(C(=O)[C@@H]1[C@H]3C(=O)O[C@H](c4ccccc4)[C@H](c4ccccc4)N3[C@H](c3ccccc3OCCO)[C@@]13C(=O)Nc1ccc(C#CCCO)cc13)CC2`, the z-score was 0.453.

`Cc1ccc(S[C@]2(C(=O)O)CC(=O)N(C(C)C)[C@@H]2c2ccc(CO)cc2I)cc1` registered a z-score of 0.0957.

`O=C1O[C@H](c2ccccc2)[C@H](c2ccccc2)N2[C@H]1[C@@H](C(=O)N1CCCCCCC1)[C@]1(C(=O)Nc3ccc(C#CCCO)cc31)[C@H]2c1ccccc1OCCO`: the z-score is 0.42.

In turn, `C=CCNC(=O)[C@@H]1[C@H]2C(=O)O[C@H](c3ccccc3)[C@H](c3ccccc3)N2[C@H](c2ccc(O)cc2)[C@@]12C(=O)N(C(=O)OCCOC)c1ccc(C#CCNC(N)=O)cc12` yielded a z-score of -0.194.

With `O=C(c1ccccc1)N1C(=O)[C@@]2(Cc3ccccc31)N=C(c1ccc(OCCCO)cc1)O[C@H]2c1ccccc1`, the z-score came to 0.157.

`C=C(/C(=C/C[C@H](OC(C)=O)c1ccccc1OCCO)c1cnc2ccccc2c1)C(C)C` returned a z-score of 0.469.

As for `CC(C)C(CO)N1C(=O)[C@@H]2C3C(=O)OCCC/C=C\[C@H]3OC23C=CCN(CCN2CCOCC2)C(=O)[C@@H]13` (stereo not given in full), the z-score was -0.936.

On to `CCCC[C@H]1OB(O)C[C@H]2C1=C(COC)C[C@H]1C(=O)N(C)C(=O)[C@H]12`, for which the z-score is -1.27.

`COC(=O)[C@@]1(Cc2ccc(F)cc2)[C@H]2c3cc(C(=O)N(C)C)n(Cc4ccc(Cl)c(C(F)(F)F)c4)c3C[C@H]2CN1C(=O)c1ccccc1` yielded a z-score of 1.96.

For `COc1ccc(CCNC(=O)[C@@]2(Sc3ccc(C)cc3)CC(=O)N(C3Cc4ccccc4C3)[C@@H]2c2ccc(CO)cc2I)cc1`, the z-score was 0.26.

Compound `CCCC[C@H]1OB(O)C[C@H]2C1=C(COC)Cn1c(=O)n(-c3ccccc3)c(=O)n12` had a z-score of 0.0213.

Regarding `CN(C)CCCCCCNC(=O)[C@@H]1C[C@@H]2C(=O)N[C@@H](Cc3ccccc3)C(=O)N2[C@@H]1c1ccc(O)cc1`, the z-score was -1.15.

In the case of `C=C(COC)/C(=C/C[C@H](OC(C)=O)c1ccc(CO)o1)c1cc(C(=O)OC)ccc1OC`, the z-score was -0.527.

Consider `COC(=O)[C@@]1(Cc2ccc(OC)cc2)[C@@H]2C(=CC(=O)[C@H]2CC(=O)C(=O)N2CCCC2)CN1C(=O)c1ccccc1`, for which the z-score came out at 0.718.

As to `Cc1ccc(N2C(=O)c3ccccc3[C@@H](C(=O)NC3CC3)[C@@H]2c2ccc(CO)cc2)nc1`, the z-score is -0.0756.

As for `COCCOC(=O)N1C(=O)[C@@]2(c3cc(C#CCC(C(=O)OC)C(=O)OC)ccc31)[C@H](C(=O)Nc1nc3ccccc3s1)[C@H]1C(=O)O[C@H](c3ccccc3)[C@H](c3ccccc3)N1[C@@H]2c1ccccc1OCCO`, the z-score is -2.23.

Turning to `COCCOC(=O)N1C(=O)[C@@]2(c3cc(C#CCC(C(=O)OC)C(=O)OC)ccc31)[C@H](c1ccccc1OCCO)N1[C@H](c3ccccc3)[C@H](c3ccccc3)OC(=O)[C@H]1[C@@H]2C(=O)NC[C@H](O)c1ccccc1`, the z-score is -0.187.

In the case of `CCCC[C@@H]1C[C@H]1[C@@H](NC(=O)c1ccccc1)c1ccc(C(=O)OC)cc1`, the z-score is -2.55.

Regarding `O=C1[C@@]23C=C(Br)[C@H](C[C@@H]2CCOC3)[C@@]12CO2`, the z-score was -1.08.
